{"source": "PubChem BioAssay (NCATS)", "note": "Records with an inconclusive call do not appear. Active and inactive are the calls of the source. Calls follow the shape of the dose curve; as a rule, active = well fitted cell-killing curve with a large enough effect; inconclusive = small, poorly fitted or top-dose-only effect, or effect the other way; inactive = no such curve, though single readings can be large or run the other way. Potency is read from the fitted curve at half-maximal effect.", "data": [{"assay": "Quantitative High-Throughput drug screen in 47 multiple myeloma cell lines against the NCATS MIPE library collection: OCIMY5_PLB cell viability assay (AID 1918988); also: nearly all actives have a fitted effect of over 65% in size", "settings": "OCI-MY5 myeloma viability, ATP luminescence, 48 h; series mostly up to 45.8 µM", "from_the_text": "PI: Beverly A. Mock Ph.D.\nLaboratory of Cancer Biology and Genetics,\nCenter for Cancer Research, National Cancer Institute,\nNational Institute of Health, Bethesda, Maryland\nDrug resistance and disease progression are common in multiple myeloma (MM) patients, underscoring the need for new therapeutic combinations. […] We hypothesized that effective combinations would reduce MYC expression and enhance p16 activity. […] These preclinical data identify potentially useful drug combinations for evaluation in drug-resistant MM and reveal potential mechanisms of combined drug sensitivity.\nDescribed herein is the primary MIPE qHTS used to cherrypick compounds. Validated compounds were then further tested for potential synergistic activiy.\n[1] Peat TJ, Gaikwad SM, Dubois W, Gyabaah-Kessie N, Zhang S, Gorjifard S, Phyo Z, Andres M, Hughitt VK, Simpson RM, Miller MA, Girvin AT, Taylor A, Williams D, D'Antonio N, Zhang Y, Rajagopalan A, Flietner E, Wilson K, Zhang X, Shinn P, Klumpp-Thomas C, McKnight C, Itkin Z, Chen L, Kazandijian D, Zhang J, Michalowski AM, Simmons JK, Keats J, Thomas CJ, Mock BA. Drug combinations identified by high-throughput screening promote cell cycle transition and upregulate Smad pathways in myeloma. Cancer Lett. 2023 Aug 1;568:216284. doi: 10.1016/j.canlet.2023.216284. Epub 2023 Jun 24. PMID: 37356470; PMCID: PMC10408729.\nSEQUENCE No. (e.g., 1, 2, 3, etc.); […] (e.g., Cells, Incubation, Reagent, etc.); VALUE and DESCRIPTION.\n1; Cells; 5 uL; white, solid bottom 1536-well Greiner assay plate.\n2; Compounds; 23 nL; Kalypsis pin tool (Wako USA) equipped with a 1536-well pin head to transfer to the assay plates.\n3; Incubation; 48 hours; 37C incubation.\n4; Reagent;5uL; CellTiter Glo (Promega).\n5; Detector; 425V; Luminescence; Viewlux PerkinElmer.\nNOTES (numbers refer to Sequence numbers above)\n1. The cell-based screening methods employed in this study were like those previously published. Briefly, the corresponding myeloma cell lines were screened in 1,536-well plates with 500 cells, 5-uL per well for inhibition of cell viability (assessed by measuring ATP levels with CellTiterGlo).\n2. NCATS MIPE 4.0 library of approved and investigational drugs were added using the Kalypsis pin tool. Wells treated with DMSO only for 100% viability and media only for 0% viability were used as controls.\n3. The assay plates were covered and incubated for 48 hours in a 37C, 5% CO2 incubator with controlled humidity.\n4. After 48 hours, CellTilter-GloTM luminescent substrate mix (Promega) reagent was added to the assay plate and plates we incubated for 5 min at room temperature.\n5. Signal was measured as median relative luminescence units on a ViewLux (PerkinElmer) multiplate reader.\n[1] Heske CM, Davis MI, Baumgart JT, Wilson K, Gormally MV, Chen L, Zhang X, Ceribelli M, Duveau DY, Guha R, Ferrer M, Arnaldez FI, Ji J, Tran HL, Zhang Y, Mendoza A, Helman LJ, Thomas CJ. Matrix Screen Identifies Synergistic Combination of PARP Inhibitors and Nicotinamide Phosphoribosyltransferase (NAMPT) Inhibitors in Ewing Sarcoma. Clin Cancer Res. 2017 Dec 1;23(23):7301-7311. doi: 10.1158/1078-0432.CCR-17-1121. Epub 2017 Sep 12. PMID: 28899971; PMCID: PMC6636827.", "values": [{"smiles": "Cc1ccc(-c2cc(C(F)(F)F)nn2-c2ccc(S(N)(=O)=O)cc2)cc1", "Potency": "20.9 µM (active)"}, {"smiles": "OCCN(CCO)c1nc(N2CCCCC2)c2nc(N(CCO)CCO)nc(N3CCCCC3)c2n1", "Potency": "23.5 µM (active)"}, {"smiles": "Nc1nc2c(ncn2COC(CO)CO)c(=O)[nH]1", "Potency": "20.9 µM (active)"}, {"smiles": "O=C(CCCN1CCC(O)(c2ccc(Cl)cc2)CC1)c1ccc(F)cc1", "Potency": "18.7 µM (active)"}, {"smiles": "Nc1nnc(-c2cccc(Cl)c2Cl)c(N)n1", "Potency": "inactive"}, {"smiles": "COC(=O)Nc1nc2ccc(C(=O)c3cccs3)cc2[nH]1", "Potency": "0.0021 µM (active)"}, {"smiles": "CS(=O)(=O)CCNCc1ccc(-c2ccc3ncnc(Nc4ccc(OCc5cccc(F)c5)c(Cl)c4)c3c2)o1", "Potency": "0.0743 µM (active)"}, {"smiles": "CC(C)C(=O)Nc1ccc([N+](=O)[O-])c(C(F)(F)F)c1", "Potency": "1.48 µM (active)"}, {"smiles": "Nc1c2c(nc3ccccc13)CCCC2", "Potency": "23.5 µM (active)"}, {"smiles": "Clc1ccc2c(c1)C(N1CCNCC1)=Nc1ccccc1O2", "Potency": "20.9 µM (active)"}, {"smiles": "CN(C)C(=O)C(CCN1CCC(O)(c2ccc(Cl)cc2)CC1)(c1ccccc1)c1ccccc1", "Potency": "16.6 µM (active)"}, {"smiles": "CN1CCN2c3ccccc3Cc3ccccc3C2C1", "note": "(stereo not given)", "Potency": "23.5 µM (active)"}, {"smiles": "CN1CCN(C2=Nc3cc(Cl)ccc3Nc3ccccc32)CC1", "Potency": "inactive"}, {"smiles": "Cc1ccccc1N1C(=O)c2cc(S(N)(=O)=O)c(Cl)cc2NC1C", "note": "(stereo not given)", "Potency": "inactive"}, {"smiles": "O=C1Cc2cc(CCN3CCN(c4nsc5ccccc45)CC3)c(Cl)cc2N1", "Potency": "37.2 µM (active)"}, {"smiles": "CCN1CCCC1CNC(=O)c1cc(S(=O)(=O)CC)c(N)cc1OC", "note": "(stereo not given)", "Potency": "inactive"}, {"smiles": "O=C(c1ccc(OCCN2CCCCC2)cc1)c1c(-c2ccc(O)cc2)sc2cc(O)ccc12", "Potency": "18.7 µM (active)"}, {"smiles": "Cn1cnc2c1c(=O)[nH]c(=O)n2C", "Potency": "14.8 µM (active)"}, {"smiles": "CC(COc1ccccc1)N(CCCl)Cc1ccccc1", "note": "(stereo not given)", "Potency": "26.4 µM (active)"}, {"smiles": "NCCc1cnc[nH]1", "Potency": "inactive"}, {"smiles": "CC(=O)OCC(CCn1cnc2cnc(N)nc21)COC(C)=O", "Potency": "inactive"}, {"smiles": "CC(C)NCC(O)c1ccc(O)c(O)c1", "note": "(stereo not given)", "Potency": "5.26 µM (active)"}, {"smiles": "O=C(Nc1ccc([N+](=O)[O-])cc1Cl)c1cc(Cl)ccc1O", "Potency": "1.66 µM (active)"}, {"smiles": "CCOC(=O)c1ncn2c1CN(C)C(=O)c1cc(F)ccc1-2", "Potency": "20.9 µM (active)"}, {"smiles": "CN1CCC(=C2c3ccccc3C=Cc3ccccc32)CC1", "Potency": "18.7 µM (active)"}, {"smiles": "O=C(C1CCCCC1)N1CC(=O)N2CCc3ccccc3C2C1", "note": "(stereo not given)", "Potency": "inactive"}, {"smiles": "CCCCc1oc2ccccc2c1C(=O)c1cc(I)c(OCCN(CC)CC)c(I)c1", "Potency": "16.6 µM (active)"}, {"smiles": "CC(C)Cc1ccc(C(C)C(=O)O)cc1", "note": "(stereo not given)", "Potency": "inactive"}, {"smiles": "O=c1[nH]cc(F)c(=O)[nH]1", "Potency": "inactive"}, {"smiles": "C[C@@H]1CC(=O)NN=C1c1ccc(NN=C(C#N)C#N)cc1", "Potency": "18.7 µM (active)"}, {"smiles": "O=C1N(c2ccccc2)c2ccccc2C1(Cc1ccncc1)Cc1ccncc1", "Potency": "37.2 µM (active)"}, {"smiles": "CN1C(C(=O)Nc2ccccn2)=C(O)c2ccccc2S1(=O)=O", "Potency": "inactive"}, {"smiles": "O=C1c2c(O)ccc(O)c2C(=O)c2c(NCCNCCO)ccc(NCCNCCO)c21", "Potency": "1.32 µM (active)"}, {"smiles": "NC12CC3CC(CC(C3)C1)C2", "Potency": "0.0026 µM (active)"}, {"smiles": "N[C@@H](Cc1c[nH]c2ccc(O)cc12)C(=O)O", "Potency": "inactive"}, {"smiles": "CS(=O)(=O)Nc1ccc([N+](=O)[O-])cc1Oc1ccccc1", "Potency": "11.8 µM (active)"}, {"smiles": "CN(C)CCC=C1c2ccccc2C=Cc2ccccc21", "Potency": "14.8 µM (active)"}, {"smiles": "NC(=O)NO", "Potency": "0.235 µM (active)"}, {"smiles": "CN(C)CCCN1c2ccccc2CCc2ccc(Cl)cc21", "Potency": "0.418 µM (active)"}, {"smiles": "CCC1(C)CC(=O)NC1=O", "note": "(stereo not given)", "Potency": "inactive"}]}]}
